Screen size: about 22,000 compounds; about 460 (2.1%) were called active. Not shown: some 2% with an inconclusive outcome. What follows is part of a selection rich in actives, with near analogues and random picks from the rest. Unmarked numbers belong to inactive results.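 The calls were made as follows: active = mean inhibition across valid replicates above about 65% (limit read from the data); inconclusive = mean under the limit, yet half or more replicates past it; inactive = the rest.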
Experiment: Hedgehog pathway signaling inhibitors, primary screen, luminescence, Shh-LIGHT2 cells, Gli-luciferase (AID 2313);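 also: pathway switched on by Shh-conditioned medium diluted 1 in 25 in low serum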
Conditions: Shh-LIGHT2 Gli-luciferase reporter, 30 h; active compounds read high

Structure (SMILES)	inhibition
O=S(=O)(NCCc1ccccc1)c1ccccc1	-19.7%
COC(=O)C1=CO[C@@H](O[C@@H]2O[C@H](CO)[C@@H](O)[C@H](O)[C@H]2O)[C@@H]2[C@@](C)(O)[C@@H](OC(=O)/C=C/c3ccc(OC)c(OC)c3)C[C@]12O	3.81%
Cc1ccc(S(=O)(=O)Nc2ccc3c(c2)C(=O)N([C@H](C)CO)C[C@H](C)[C@@H](CN(C)S(=O)(=O)c2cccs2)O3)cc1	-5.89%
Cc1ccc(S(=O)(=O)Nc2cccc3c2O[C@H](CN(C)S(=O)(=O)c2cn(C)cn2)[C@H](C)CN([C@H](C)CO)C3=O)cc1	21.4%
Cc1ccc(OCc2n[nH]c(=S)n2C2CCCCC2)c2c1CCC2	9.84%
CC(C)NC(=O)Nc1ccc2c(c1)CC(=O)N([C@H](C)CO)C[C@H](C)[C@H](CN(C)Cc1ccc3c(c1)OCO3)O2	-12.2%
C[C@H](CO)N1C[C@H](C)[C@@H](CN(C)Cc2ccccc2)Oc2ccc(NC(=O)CCCN(C)C)cc2C1=O	-0.759%
COC(NC(=O)c1ccccc1)(C(F)(F)F)C(F)(F)F	-45.7%
O=C1C(c2ccccc2)CCCC1c1ccccc1 (stereo not given)	22.1%
C[C@H]1CN([C@@H](C)CO)C(=O)c2cc(NC(=O)Nc3ccccc3)ccc2O[C@H]1CN(C)S(C)(=O)=O	-21%
C[C@H]1CN([C@@H](C)CO)C(=O)c2cccc(NC(=O)C3CC3)c2O[C@@H]1CN(C)S(=O)(=O)c1ccc(F)cc1	-1.67%
Cc1ccc(S(=O)(=O)N(C)C[C@@H]2Oc3c(NC(=O)Nc4ccccc4)cccc3C(=O)N([C@H](C)CO)C[C@H]2C)cc1	-14.6%
COc1ccc(S(=O)(=O)Nc2ccc3c(c2)CC(=O)N([C@H](C)CO)C[C@@H](C)[C@@H](CN(C)S(=O)(=O)c2ccc(F)cc2)O3)cc1	-24.3%
CC[N+]1=C(C)C(C)(C)c2cc(-c3ccccc3)ccc21	32.5%
C[C@H]1CN([C@@H](C)CO)C(=O)c2cccc(NS(=O)(=O)c3cccs3)c2O[C@H]1CN(C)C(=O)Nc1ccccc1	26.6%
C[C@H]1CN([C@@H](C)CO)C(=O)Cc2cc(NC(=O)Cc3ccccc3)ccc2O[C@@H]1CN(C)S(=O)(=O)c1ccc(Cl)cc1	22.7%
CCOC(=O)c1nnn2c3ccccc3c(=O)n(C)c12	-16.2%
C[C@@H]1CCCCO[C@H](CN(C)C(=O)NC2CCCCC2)[C@@H](C)CN([C@H](C)CO)C(=O)c2cc(NS(C)(=O)=O)ccc2O1	-30.2%
C[C@@H]1CN([C@H](C)CO)C(=O)Cc2cc(NC(=O)Nc3ccccc3)ccc2O[C@H]1CN(C)Cc1ccc(Cl)c(Cl)c1	-42%
O=C(Oc1cccc(C(F)(F)F)c1)c1cc2ccc3ccccc3c2s1	-31.9%

Structure (SMILES)	inhibition
CS(=O)(=O)c1sc(C(=O)NC(=S)Nc2ccc(OC(F)(F)F)cc2)c2c1C=CCC2	42.2%
CC(=O)Nc1ccc(Nc2c3c4c(cccc4[nH]c2=O)C(=O)c2ccccc2-3)cc1	88.2% (active)
C[C@H](CO)N1C[C@H](C)[C@H](CN(C)CC2CC2)Oc2ccc(NS(=O)(=O)c3ccccc3)cc2CC1=O	-5.84%
C[C@@H]1CCCCO[C@@H](CN(C)C(=O)CCC(F)(F)F)[C@@H](C)CN([C@H](C)CO)C(=O)c2cc(NC(=O)Nc3ccccc3)ccc2O1	-0.845%
C[C@H]1CN([C@@H](C)CO)C(=O)c2cccc(NS(=O)(=O)c3ccc(F)cc3)c2O[C@@H]1CN(C)CC1CC1	-16.6%
O=C(Cn1c(=O)n(-c2ccccc2)c(=O)c2cc(-c3ccccc3)sc21)c1cccs1	-31.1%
COc1ccc(NC(=O)N(C)C[C@@H]2OCCCC[C@@H](C)Oc3ccc(NS(=O)(=O)c4c(C)noc4C)cc3C(=O)N([C@H](C)CO)C[C@@H]2C)cc1	-43%
Cc1cccc(NC(=O)c2ccc(C)c(S(=O)(=O)N3CCCC3)c2)c1	-48.9%
Cc1noc(C)c1NC(=O)Nc1ccc2c(c1)C(=O)N([C@H](C)CO)C[C@@H](C)[C@@H](CN(C)C(=O)NC(C)C)O2	-44%
S=C(NCC1CC1)Nc1ccc(Cl)cc1	-35.4%
C[C@@H]1CN([C@H](C)CO)C(=O)c2cccc(N(C)C)c2O[C@H]1CN(C)S(=O)(=O)c1cn(C)cn1	3.08%
C[C@@H]1CN([C@H](C)CO)C(=O)c2cccc(NC(=O)Nc3ccc4c(c3)OCO4)c2O[C@H]1CN(C)C(=O)Nc1ccc(F)cc1	-8.45%
CC(C)NC(=O)N(C)C[C@@H]1Oc2c(NC(=O)c3cnccn3)cccc2C(=O)N([C@@H](C)CO)C[C@@H]1C	2.03%
COc1ccc(NC(=O)Nc2cccc3c2O[C@@H](CN(C)S(=O)(=O)c2ccc(C)cc2)[C@H](C)CN([C@@H](C)CO)C3=O)cc1	26%
C[C@@H]1CN([C@@H](C)CO)C(=O)c2cccc(NC(=O)NC3CCCCC3)c2O[C@@H]1CN(C)CC1CCCCC1	-35.3%
Cc1ccoc1CC[N+](C)(C)C	-11.8%
COc1ccc(CNC(=O)c2c(C)oc3c2cc(OC(C)=O)c2ccccc23)cc1	-2.05%
C[C@@H]1CN([C@@H](C)CO)C(=O)c2cc(NC(=O)Nc3ccc(C(F)(F)F)cc3)ccc2O[C@@H]1CN(C)Cc1ccncc1	10.7%
COc1ccc(NC(=O)Nc2ccc3c(c2)CC(=O)N([C@@H](C)CO)C[C@@H](C)[C@@H](CN(C)Cc2ccc(Cl)c(Cl)c2)O3)cc1	38.8%
COc1ccc(CN(C)C[C@H]2Oc3ccc(NS(=O)(=O)c4ccc(C)cc4)cc3C(=O)N([C@@H](C)CO)C[C@H]2C)cc1	29.4%

From PubChem BioAssay AID2313 (Broad Institute, 2010)
